Data from the supplement of paper PMC11732987, “Enantioselective OTUD7B fragment discovery through chemoproteomics screening and high-throughput optimisation” (Communications Chemistry, 2025).

Columns and labels:
Assay in all cases: log2 ratio of Biotin-Ahx-Ub-VS probe labelling (fragment/DMSO); higher = less target engagement (more negative = stronger competition), active = hit call of the paper (q ≤ 0.05, log2 ratio ≤ -1)
Conditions in all cases: compound concentration: 200 uM; treatment time: 3 h
USP9X = USP9X (UniProt Q93008)
In short: (§1)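 Fragment (200 µM) or vehicle was incubated for 3 h with triplicate HEK293T lysate samples of 495 µg, which were then treated with Biotin-Ahx-Ub-VS at 0.5 µM final for 1 h. Labelled DUBs were enriched on NeutrAvidin, digested with LysC and trypsin, and analysed by diaPASEF LC-MS/MS. Values are average log2 fragment/vehicle ratios from an unpaired t-test on global-median-normalised Spectronaut label-free quantities, using proteins with ≥2 unique peptides.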

UniProt O00487 = biological target: UniProt O00487
In short: as §1

UniProt O00507 = biological target: UniProt O00507
In short: as §1

UniProt P51784 = biological target: UniProt P51784
In short: as §1

UniProt Q5T2D3 = biological target: T1, UniProt Q5T2D3
T1 sequence (whole entry): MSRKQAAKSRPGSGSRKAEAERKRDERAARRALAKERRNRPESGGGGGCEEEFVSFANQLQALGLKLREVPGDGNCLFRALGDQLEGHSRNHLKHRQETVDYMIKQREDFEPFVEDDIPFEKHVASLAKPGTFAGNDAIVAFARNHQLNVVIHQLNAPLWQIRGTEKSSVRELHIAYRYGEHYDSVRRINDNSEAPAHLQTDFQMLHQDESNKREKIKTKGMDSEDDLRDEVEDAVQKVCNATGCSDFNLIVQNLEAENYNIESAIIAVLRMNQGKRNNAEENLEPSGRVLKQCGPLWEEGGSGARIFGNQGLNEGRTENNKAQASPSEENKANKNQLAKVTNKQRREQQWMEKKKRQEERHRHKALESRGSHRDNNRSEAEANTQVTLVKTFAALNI
In short: as §1

UniProt Q8TE49 = biological target: T2, UniProt Q8TE49
T2 sequence (whole entry): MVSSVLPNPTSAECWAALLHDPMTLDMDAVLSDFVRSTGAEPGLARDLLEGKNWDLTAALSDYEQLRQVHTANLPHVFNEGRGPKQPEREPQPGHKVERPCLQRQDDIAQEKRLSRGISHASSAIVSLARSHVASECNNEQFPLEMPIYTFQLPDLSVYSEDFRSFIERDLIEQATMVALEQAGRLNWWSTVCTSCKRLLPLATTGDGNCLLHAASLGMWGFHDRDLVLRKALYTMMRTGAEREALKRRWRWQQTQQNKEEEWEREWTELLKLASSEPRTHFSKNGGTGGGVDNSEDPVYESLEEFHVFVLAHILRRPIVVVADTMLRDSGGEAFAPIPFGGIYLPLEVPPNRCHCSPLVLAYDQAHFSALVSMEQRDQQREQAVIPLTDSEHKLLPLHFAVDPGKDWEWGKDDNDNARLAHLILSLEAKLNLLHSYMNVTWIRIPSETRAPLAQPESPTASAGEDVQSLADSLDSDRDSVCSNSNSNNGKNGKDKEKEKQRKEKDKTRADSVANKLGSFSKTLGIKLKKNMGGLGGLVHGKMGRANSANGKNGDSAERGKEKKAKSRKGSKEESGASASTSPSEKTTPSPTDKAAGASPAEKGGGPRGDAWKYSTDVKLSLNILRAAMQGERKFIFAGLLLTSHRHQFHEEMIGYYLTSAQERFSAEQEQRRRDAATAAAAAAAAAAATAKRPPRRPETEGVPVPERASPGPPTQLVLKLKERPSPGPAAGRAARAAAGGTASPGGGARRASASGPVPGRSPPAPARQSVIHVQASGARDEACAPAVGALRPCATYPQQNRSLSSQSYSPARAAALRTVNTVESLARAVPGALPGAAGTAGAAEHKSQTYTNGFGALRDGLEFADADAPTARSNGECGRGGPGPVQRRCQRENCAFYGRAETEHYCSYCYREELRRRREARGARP
In short: as §1

UniProt Q9P2H5 = biological target: T3, UniProt Q9P2H5
T3 sequence (whole entry): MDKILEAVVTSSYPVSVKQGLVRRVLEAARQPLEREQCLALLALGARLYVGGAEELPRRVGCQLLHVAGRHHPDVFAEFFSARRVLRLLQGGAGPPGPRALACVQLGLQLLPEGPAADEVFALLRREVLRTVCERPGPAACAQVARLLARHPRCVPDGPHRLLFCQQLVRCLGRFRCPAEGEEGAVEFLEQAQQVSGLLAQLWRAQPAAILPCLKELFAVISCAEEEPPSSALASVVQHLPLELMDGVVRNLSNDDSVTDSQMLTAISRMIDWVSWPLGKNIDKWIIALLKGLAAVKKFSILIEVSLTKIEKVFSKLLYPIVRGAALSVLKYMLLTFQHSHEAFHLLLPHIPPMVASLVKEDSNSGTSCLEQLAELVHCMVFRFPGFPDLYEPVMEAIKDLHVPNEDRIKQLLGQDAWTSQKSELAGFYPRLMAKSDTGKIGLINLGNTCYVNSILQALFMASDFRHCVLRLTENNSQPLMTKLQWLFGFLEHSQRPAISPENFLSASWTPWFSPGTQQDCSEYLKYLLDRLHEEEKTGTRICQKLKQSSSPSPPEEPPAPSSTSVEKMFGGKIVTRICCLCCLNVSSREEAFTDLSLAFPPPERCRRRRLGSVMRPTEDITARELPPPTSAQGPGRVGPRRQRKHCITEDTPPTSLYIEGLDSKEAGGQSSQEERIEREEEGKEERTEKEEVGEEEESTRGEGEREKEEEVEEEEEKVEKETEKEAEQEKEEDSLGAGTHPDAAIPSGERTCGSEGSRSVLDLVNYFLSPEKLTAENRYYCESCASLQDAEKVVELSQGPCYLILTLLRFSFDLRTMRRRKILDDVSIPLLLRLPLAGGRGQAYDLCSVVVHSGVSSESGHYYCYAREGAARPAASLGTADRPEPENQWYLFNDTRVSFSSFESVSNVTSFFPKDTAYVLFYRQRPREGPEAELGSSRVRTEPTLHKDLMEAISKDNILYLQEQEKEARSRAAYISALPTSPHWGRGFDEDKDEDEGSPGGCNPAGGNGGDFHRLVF
In short: as §1

UniProt Q9UGI0 = biological target: T4, UniProt Q9UGI0
T4 sequence (whole entry): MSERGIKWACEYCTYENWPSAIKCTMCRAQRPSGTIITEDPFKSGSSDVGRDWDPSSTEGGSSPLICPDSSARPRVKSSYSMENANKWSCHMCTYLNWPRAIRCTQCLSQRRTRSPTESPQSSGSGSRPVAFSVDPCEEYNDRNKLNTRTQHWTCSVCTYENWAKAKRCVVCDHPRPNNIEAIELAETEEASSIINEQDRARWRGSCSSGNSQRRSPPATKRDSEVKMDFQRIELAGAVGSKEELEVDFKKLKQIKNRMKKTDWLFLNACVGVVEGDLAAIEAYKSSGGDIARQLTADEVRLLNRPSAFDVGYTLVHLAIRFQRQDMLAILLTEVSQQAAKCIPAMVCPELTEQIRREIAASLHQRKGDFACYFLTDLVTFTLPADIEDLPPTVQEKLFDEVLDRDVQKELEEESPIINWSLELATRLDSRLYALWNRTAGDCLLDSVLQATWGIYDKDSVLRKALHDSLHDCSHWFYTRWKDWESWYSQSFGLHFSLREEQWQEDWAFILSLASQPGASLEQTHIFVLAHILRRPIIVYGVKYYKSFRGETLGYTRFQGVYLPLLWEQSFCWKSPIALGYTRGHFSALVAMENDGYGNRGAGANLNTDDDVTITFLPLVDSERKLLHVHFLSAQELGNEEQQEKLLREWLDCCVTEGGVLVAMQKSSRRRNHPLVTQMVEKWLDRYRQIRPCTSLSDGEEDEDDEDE
In short: as §1

YOD1 = biological target: T5, YOD1 (UniProt Q5VVQ6)
T5 sequence (whole entry): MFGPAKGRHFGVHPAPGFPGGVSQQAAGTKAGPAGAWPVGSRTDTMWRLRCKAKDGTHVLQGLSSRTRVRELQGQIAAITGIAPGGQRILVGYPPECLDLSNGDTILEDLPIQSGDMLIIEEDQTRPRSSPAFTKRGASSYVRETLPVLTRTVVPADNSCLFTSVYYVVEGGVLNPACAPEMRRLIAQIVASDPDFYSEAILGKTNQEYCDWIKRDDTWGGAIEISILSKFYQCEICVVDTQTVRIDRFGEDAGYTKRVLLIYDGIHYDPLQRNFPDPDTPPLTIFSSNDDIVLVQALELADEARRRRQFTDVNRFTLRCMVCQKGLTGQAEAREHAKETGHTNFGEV
In short: as §1

Measured: log2 ratio of Biotin-Ahx-Ub-VS probe labelling

Chain of UniProt O00507 (O00507 whole entry): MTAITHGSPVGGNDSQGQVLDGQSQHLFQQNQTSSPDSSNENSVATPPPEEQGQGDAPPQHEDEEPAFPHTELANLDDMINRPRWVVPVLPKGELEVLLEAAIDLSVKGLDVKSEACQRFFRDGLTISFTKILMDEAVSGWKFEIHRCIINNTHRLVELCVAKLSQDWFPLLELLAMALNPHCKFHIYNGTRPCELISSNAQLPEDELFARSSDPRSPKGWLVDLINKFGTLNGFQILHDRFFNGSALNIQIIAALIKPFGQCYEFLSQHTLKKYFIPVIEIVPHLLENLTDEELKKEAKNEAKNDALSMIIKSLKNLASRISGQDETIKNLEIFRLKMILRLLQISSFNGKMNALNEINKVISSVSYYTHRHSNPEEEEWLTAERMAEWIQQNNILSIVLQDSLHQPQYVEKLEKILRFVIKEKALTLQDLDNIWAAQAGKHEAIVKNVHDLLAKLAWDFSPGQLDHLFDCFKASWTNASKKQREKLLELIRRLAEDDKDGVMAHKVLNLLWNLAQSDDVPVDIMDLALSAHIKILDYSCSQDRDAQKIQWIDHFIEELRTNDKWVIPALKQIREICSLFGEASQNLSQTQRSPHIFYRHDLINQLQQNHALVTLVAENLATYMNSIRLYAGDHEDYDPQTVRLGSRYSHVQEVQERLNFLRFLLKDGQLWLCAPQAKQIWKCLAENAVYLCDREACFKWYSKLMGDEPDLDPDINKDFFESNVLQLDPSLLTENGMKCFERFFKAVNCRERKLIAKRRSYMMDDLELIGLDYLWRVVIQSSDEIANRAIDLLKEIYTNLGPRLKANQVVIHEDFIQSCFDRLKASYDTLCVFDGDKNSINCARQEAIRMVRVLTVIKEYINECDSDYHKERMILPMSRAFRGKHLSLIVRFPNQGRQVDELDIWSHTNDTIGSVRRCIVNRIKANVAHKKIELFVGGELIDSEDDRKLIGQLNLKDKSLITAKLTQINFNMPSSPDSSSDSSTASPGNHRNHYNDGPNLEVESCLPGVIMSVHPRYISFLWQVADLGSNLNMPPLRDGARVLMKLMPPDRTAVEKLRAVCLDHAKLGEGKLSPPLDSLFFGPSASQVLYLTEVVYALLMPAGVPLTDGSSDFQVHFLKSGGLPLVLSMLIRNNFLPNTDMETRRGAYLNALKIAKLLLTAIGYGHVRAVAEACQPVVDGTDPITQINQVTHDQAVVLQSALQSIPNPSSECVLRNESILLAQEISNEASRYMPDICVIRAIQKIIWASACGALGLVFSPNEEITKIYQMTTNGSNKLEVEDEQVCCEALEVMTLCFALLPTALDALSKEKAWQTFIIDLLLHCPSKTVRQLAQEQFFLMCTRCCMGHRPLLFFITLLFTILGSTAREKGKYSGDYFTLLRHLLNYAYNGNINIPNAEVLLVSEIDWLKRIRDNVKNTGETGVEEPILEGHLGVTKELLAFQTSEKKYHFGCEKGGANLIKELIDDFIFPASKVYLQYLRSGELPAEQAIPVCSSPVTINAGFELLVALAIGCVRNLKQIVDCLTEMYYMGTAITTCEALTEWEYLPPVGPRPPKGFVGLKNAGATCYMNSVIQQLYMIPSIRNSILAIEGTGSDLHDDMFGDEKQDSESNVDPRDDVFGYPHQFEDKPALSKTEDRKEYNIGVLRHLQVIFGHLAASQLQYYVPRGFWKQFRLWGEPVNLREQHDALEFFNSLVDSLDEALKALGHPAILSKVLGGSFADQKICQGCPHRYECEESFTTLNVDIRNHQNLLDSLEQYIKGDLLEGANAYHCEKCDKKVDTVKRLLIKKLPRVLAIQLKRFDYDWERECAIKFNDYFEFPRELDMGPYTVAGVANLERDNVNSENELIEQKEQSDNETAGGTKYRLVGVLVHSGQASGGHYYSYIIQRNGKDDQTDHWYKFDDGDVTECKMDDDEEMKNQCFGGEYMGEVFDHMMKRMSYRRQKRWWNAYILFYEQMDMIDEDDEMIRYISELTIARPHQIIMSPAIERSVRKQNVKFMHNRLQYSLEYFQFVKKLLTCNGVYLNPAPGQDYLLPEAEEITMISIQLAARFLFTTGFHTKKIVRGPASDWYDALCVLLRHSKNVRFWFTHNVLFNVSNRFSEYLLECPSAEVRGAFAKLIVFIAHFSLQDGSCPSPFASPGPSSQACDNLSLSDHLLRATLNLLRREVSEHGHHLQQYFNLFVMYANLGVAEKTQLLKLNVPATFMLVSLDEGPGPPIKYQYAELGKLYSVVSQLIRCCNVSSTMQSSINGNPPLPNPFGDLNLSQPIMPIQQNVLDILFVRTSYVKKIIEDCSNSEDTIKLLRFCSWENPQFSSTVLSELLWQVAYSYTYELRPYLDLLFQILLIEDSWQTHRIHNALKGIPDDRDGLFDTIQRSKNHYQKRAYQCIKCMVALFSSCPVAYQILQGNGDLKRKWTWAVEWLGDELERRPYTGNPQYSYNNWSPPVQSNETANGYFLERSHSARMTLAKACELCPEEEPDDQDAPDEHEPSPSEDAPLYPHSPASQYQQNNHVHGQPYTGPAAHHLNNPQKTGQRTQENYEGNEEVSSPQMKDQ
Chain of UniProt O00487 (O00487 whole entry): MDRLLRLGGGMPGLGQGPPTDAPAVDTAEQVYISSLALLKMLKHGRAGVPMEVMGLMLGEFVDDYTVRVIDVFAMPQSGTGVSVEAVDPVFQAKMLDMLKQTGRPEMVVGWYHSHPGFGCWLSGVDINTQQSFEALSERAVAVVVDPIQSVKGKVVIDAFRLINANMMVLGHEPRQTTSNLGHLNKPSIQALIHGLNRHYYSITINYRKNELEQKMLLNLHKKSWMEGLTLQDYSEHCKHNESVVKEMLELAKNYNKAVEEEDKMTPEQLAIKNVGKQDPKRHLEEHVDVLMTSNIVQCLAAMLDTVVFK
Chain of UniProt P51784 (P51784 whole entry): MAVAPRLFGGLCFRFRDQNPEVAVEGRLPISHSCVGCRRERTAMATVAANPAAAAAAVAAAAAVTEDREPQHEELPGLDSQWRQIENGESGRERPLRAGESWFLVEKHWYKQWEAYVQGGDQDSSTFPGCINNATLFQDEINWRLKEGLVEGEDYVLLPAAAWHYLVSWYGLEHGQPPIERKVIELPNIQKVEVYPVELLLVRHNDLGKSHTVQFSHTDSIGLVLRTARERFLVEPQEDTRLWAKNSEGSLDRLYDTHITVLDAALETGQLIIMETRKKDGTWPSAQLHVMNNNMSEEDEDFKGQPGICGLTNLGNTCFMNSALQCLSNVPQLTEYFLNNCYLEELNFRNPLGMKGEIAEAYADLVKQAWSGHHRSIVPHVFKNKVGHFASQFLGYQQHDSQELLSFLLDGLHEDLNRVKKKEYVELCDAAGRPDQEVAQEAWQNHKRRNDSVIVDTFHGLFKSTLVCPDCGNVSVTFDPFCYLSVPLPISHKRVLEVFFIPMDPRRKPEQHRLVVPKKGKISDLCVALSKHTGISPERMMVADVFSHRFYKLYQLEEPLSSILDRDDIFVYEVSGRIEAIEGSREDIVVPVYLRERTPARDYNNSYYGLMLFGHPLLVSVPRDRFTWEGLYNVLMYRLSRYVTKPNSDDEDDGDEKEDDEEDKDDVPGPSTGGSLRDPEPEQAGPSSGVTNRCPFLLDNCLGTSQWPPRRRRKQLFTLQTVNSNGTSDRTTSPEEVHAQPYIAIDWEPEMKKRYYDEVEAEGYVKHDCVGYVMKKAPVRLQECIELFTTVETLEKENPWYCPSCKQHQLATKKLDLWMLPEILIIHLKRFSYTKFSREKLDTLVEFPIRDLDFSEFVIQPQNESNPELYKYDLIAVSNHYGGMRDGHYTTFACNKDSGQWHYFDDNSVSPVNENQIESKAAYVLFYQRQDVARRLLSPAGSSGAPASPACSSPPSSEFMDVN

O=C(CCl)N1CCN(c2nc3ccccc3o2)CC1
inactive: USP9X -0.248 | UniProt O00487 -0.0834 | UniProt O00507 -0.666 | UniProt P51784 -0.255 | UniProt Q5T2D3 -0.0854 | UniProt Q8TE49 -0.515 | UniProt Q9P2H5 -0.57 | UniProt Q9UGI0 -0.691 | YOD1 -0.434
